Test results published in PubChem BioAssay (NCATS).
Results filed as inconclusive are left out. Activity calls are given as the source filed them. Calls follow the shape of the dose curve; as a rule, active = well fitted curve in the direction sought with a large enough effect; inconclusive = small, poorly fitted or top-dose-only effect, or another doubt; inactive = no such curve, though single readings can be large; an effect the other way counts as inactive or inconclusive.

Assays:
[1] = NS1 protein of Zika virus - qHTS assay to identify small molecule inhibitors in human HEK 293 cells (AID 1347053); also: series mostly up to about 46 µM; nearly all actives have a fitted effect of over 55% in size
Method in brief: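 HEK 293 cells, seeded 20 h at 37 C, were pretreated with compound 1 h, then infected with ZIKV MR766 (MOI = 0.5) for 24 h. NS1 was read by TR-FRET with two anti-NS1 antibodies, normalized to uninfected and infected wells.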

[2] = qHTS of pediatric cancer cell lines to identify multiple opportunities for drug repurposing: Primary screen for TC32 cells (AID 1347089); also: nearly all actives have a fitted effect of over 60% in size; also: potency is read from the fitted curve at half-maximal effect
Method in brief: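 TC32 cells, 500-1,000/well in growth medium, compound-treated 48 h at 37 °C; viability from CellTiter-Glo luminescence. Primary screen: MIPE 11-point (0.78 nM–46 µM final), NPC 8-point (0.59 nM–46 µM final); confirmatory at 11-point dilutions.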

[3] = qHTS of pediatric cancer cell lines to identify multiple opportunities for drug repurposing: Primary screen for SJ-GBM2 cells (AID 1347091); also: potency is read from the fitted curve at half-maximal effect
Method in brief: (§1)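 Cell viability, CellTiter-Glo luminescence; 500-1,000 cells/well, 8- or 11-point titration, 48 h compound exposure at 37 degrees C, 5% CO2. Controls: DMSO neutral, bortezomib 2.3 µM final as positive.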

[4] = qHTS of pediatric cancer cell lines to identify multiple opportunities for drug repurposing: Primary screen for A673 cells (AID 1347092); also: nearly all actives have a fitted effect of over 45% in size
Method in brief: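 A673 cells (500-1,000 cells/well) were treated 48 hours at 37 degrees C with compounds at 11-point (0.78 nM to 46 µM) or 8-point (0.59 nM to 46 µM) dilutions. Viability read by CellTiter-Glo luminescence; concentration-response curves fitted.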

[5] = qHTS of pediatric cancer cell lines to identify multiple opportunities for drug repurposing: Primary screen for SK-N-MC cells (AID 1347093); also: potency is read from the fitted curve at half-maximal effect
Method in brief: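 Metabolically active cells were quantified by ATP-dependent luminescence (CellTiter-Glo, 15 min at room temperature) following 48 h treatment. Cells had been plated at 500-1,000 per well and settled for 5 h beforehand.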

[6] = qHTS of pediatric cancer cell lines to identify multiple opportunities for drug repurposing: Primary screen for BT-37 cells (AID 1347094); also: series mostly up to about 57 µM
Method in brief: (§2)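 Following a 5-hour attachment period, cells at 500-1,000/well received compounds and were cultured for 48 hours. CellTiter-Glo was added and luminescence read to estimate viable, metabolically active cells.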

[7] = qHTS of pediatric cancer cell lines to identify multiple opportunities for drug repurposing: Primary screen for NB-EBc1 cells (AID 1347095); also: potency is read from the fitted curve at half-maximal effect
Method in brief: as §2

[8] = qHTS of pediatric cancer cell lines to identify multiple opportunities for drug repurposing: Primary screen for Saos-2 cells (AID 1347097); also: nearly all actives have a fitted effect of over 40% in size
Method in brief: as §2

[9] = qHTS of pediatric cancer cell lines to identify multiple opportunities for drug repurposing: Primary screen for SK-N-SH cells (AID 1347098); also: nearly all actives have a fitted effect of over 65% in size
Method in brief: (§3)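 Cells (500-1,000/well) rested 5 h, then received compounds for 48 h; metabolically active cells were measured by CellTiter-Glo luminescence. Final concentrations spanned up to 46 µM (MIPE, 11-point) or 0.59 nM-46 µM (NPC, 8-point) in primary screens, 11-point in follow-ups.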

[10] = qHTS of pediatric cancer cell lines to identify multiple opportunities for drug repurposing: Primary screen for NB1643 cells (AID 1347099); also: nearly all actives have a fitted effect of over 50% in size; also: potency is read from the fitted curve at half-maximal effect
Method in brief: as §2

[11] = qHTS of pediatric cancer cell lines to identify multiple opportunities for drug repurposing: Primary screen for LAN-5 cells (AID 1347100)
Method in brief: as §3

[12] = qHTS of pediatric cancer cell lines to identify multiple opportunities for drug repurposing: Primary screen for BT-12 cells (AID 1347101); also: nearly all actives have a fitted effect of over 25% in size
Method in brief: as §3

[13] = qHTS of pediatric cancer cell lines to identify multiple opportunities for drug repurposing: Primary screen for U-2 OS cells (AID 1347096); also: nearly all actives have a fitted effect of over 50% in size
Method in brief: as §3

[14] = qHTS of pediatric cancer cell lines to identify multiple opportunities for drug repurposing: Primary screen for DAOY cells (AID 1347090); also: series mostly up to about 46 µM; nearly all actives have a fitted effect of over 55% in size
Method in brief: as §1

Measured: Potency

COc1ccc(CCN(C)CCCN2CCc3cc(OC)c(OC)cc3CC2=O)cc1OC
not listed: [13] | [14]
inactive: all other assays above

CC(=O)Nc1ccc(CC(=O)O)cc1
not listed: [9] | [14]
inactive: all other assays above

CNCCCCOc1ccccc1Cc1ccccc1
inactive: [1] | [2] | [14] | [7] | [13]

CCCCNc1ccc(C(=O)OCCOCCOCCOCCOCCOCCOCCOCCOCCOC)cc1
not listed: [3] | [4] | [6] | [12] | [13]
inactive: all other assays above

CCOC(=O)[C@@](C)(N)Cc1ccc(O)c(O)c1
active: [2] 21 µM | [10] 23.7 µM
inactive: [1] | [3] | [6] | [7] | [13] | [11]

CCOCCn1c(N2CCCN(C)CC2)nc2ccccc21
not listed: [3] | [9] | [14]
inactive: all other assays above

CC(=O)Nc1ccc(OC(=O)c2ccccc2OC(C)=O)cc1
not listed: [14]
inactive: all other assays above

Cc1cc(-c2ccccc2)nnc1NCCN1CCOCC1
not listed: [14]
inactive: all other assays above

NC(=O)n1c(O)c(C(=O)c2cccs2)c2cc(Cl)ccc21
inactive: [1] | [2]
active: [3] 15 µM | [5] 26.6 µM | [7] 16.8 µM

CCOc1ccccc1OCCN[C@H](C)Cc1ccc(OC)c(S(N)(=O)=O)c1
not listed: [14]
inactive: all other assays above

O=C1C(CCS(=O)c2ccccc2)C(=O)N(c2ccccc2)N1c1ccccc1 (stereo not drawn)
not listed: [9] | [12] | [14]
inactive: all other assays above

C=C[C@H]1CN2CC[C@H]1C[C@@H]2[C@@H](O)c1ccnc2ccc(OC)cc12
not listed: [14]
inactive: all other assays above

C[N+]1(C)CCC(=C(c2ccccc2)c2ccccc2)CC1
not listed: [11] | [14]
inactive: all other assays above

CN1CCN(c2cc3c(cc2F)c(=O)c(C(=O)O)cn3-c2ccc(F)cc2)CC1
not listed: [11] | [14]
inactive: all other assays above

CC(C)Cn1cnc2c1c(=O)n(C)c(=O)n2C
not listed: [12] | [14]
inactive: all other assays above

CCOC(=O)Nc1ccc2c(c1)N(C(=O)CCN1CCOCC1)c1ccccc1S2
not listed: [3] | [8] | [9] | [13] | [14]
inactive: all other assays above

FC(F)(F)C(F)(F)C(F)(F)C(F)(F)C(F)(F)C(F)(F)C(F)(F)C(F)(F)Br
not listed: [12] | [14]
inactive: all other assays above

OC[C@H]1O[C@@H]2O[C@H]3[C@H](O)[C@@H](O)[C@@H](O[C@H]4[C@H](O)[C@@H](O)[C@@H](O[C@H]5[C@H](O)[C@@H](O)[C@@H](O[C@H]6[C@H](O)[C@@H](O)[C@@H](O[C@H]7[C@H](O)[C@@H](O)[C@@H](O[C@H]8[C@H](O)[C@@H](O)[C@@H](O[C@H]1[C@H](O)[C@H]2O)O[C@@H]8CO)O[C@@H]7CO)O[C@@H]6CO)O[C@@H]5CO)O[C@@H]4CO)O[C@@H]3CO
not listed: [8] | [9] | [11] | [14]
inactive: all other assays above

CC(C(=O)O)c1cccc(Oc2ccccc2)c1 (stereo not drawn)
not listed: [3] | [4] | [9]
inactive: all other assays above
